In the supplement of paper PMC10849652:
The full data set covers some 8,800 targets. This sample favours those with a hit. About 0.5% of all pairs of compound and target were hits.

Compound: Cc1sc2c(c1C)C(c1ccc(Cl)cc1)=N[C@@H](CC(=O)OC(C)(C)C)c1nnc(C)n1-2
Experiment: log2 fold change, soluble protein after heating vs DMSO (PISA); higher = thermal stabilisation; K562 lysate, 10 uM; active = over 0.2 and 3.5 SD of the protein, either way, in both replicates (recomputed)
Summary of the method: (§1)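 Soluble protein was defined as the supernatant remaining after 21,000xg for 90 min, following pooling of heated aliquots and adjustment to 0.5% NP-40 at 4°C. Before that, crude K562 extract at 1 mg/mL protein in PBS pH 7.4 with 1 mM MgCl2 was treated with 10 μM compound for 30 min and heated for 3 min across 48°C-58°C. Quantification used TMTpro 16plex LC-MS/MS with channel sums equalised, and values are log-two fold changes in thermal stability relative to solvent controls from duplicates.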

Chain of UniProt Q13409 (Q13409 whole entry, looked up): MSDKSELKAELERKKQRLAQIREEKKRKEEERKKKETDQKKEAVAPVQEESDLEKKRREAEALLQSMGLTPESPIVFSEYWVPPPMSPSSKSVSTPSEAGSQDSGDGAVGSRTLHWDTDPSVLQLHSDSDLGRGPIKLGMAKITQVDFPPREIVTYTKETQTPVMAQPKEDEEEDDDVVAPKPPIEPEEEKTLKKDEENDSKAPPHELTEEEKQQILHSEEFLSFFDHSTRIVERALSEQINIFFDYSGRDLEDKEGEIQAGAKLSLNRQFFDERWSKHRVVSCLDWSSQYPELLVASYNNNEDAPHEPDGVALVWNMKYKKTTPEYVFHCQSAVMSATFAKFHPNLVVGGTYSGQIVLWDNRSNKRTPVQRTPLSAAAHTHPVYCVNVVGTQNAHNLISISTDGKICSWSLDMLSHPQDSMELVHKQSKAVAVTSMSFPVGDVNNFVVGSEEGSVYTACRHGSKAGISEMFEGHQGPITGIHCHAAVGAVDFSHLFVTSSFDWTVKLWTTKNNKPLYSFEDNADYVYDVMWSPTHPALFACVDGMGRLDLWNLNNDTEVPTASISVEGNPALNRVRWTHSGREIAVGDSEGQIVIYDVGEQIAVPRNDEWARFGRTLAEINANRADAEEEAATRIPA
Chain of UniProt P49356 (P49356 whole entry, looked up): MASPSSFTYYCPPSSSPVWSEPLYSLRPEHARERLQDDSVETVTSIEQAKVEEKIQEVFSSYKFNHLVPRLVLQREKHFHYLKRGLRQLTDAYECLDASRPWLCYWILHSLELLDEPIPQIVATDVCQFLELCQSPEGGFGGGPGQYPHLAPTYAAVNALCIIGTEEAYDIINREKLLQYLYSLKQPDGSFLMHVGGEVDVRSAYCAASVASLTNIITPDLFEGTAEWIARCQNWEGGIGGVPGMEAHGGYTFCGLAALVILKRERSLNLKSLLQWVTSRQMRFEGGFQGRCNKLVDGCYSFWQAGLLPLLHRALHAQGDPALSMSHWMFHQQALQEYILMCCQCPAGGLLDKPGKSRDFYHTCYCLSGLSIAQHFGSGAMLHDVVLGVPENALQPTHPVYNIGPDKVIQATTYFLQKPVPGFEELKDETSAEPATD
Chain of UniProt Q9NPA0 (Q9NPA0 whole entry, looked up): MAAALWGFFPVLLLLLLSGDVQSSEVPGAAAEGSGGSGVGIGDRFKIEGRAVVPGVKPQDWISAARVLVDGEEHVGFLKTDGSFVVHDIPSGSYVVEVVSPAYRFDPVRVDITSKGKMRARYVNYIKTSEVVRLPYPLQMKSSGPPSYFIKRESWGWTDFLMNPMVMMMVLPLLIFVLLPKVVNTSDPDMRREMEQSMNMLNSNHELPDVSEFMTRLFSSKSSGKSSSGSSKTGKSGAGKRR
Chain of UniProt Q8NFI3 (Q8NFI3 whole entry, looked up): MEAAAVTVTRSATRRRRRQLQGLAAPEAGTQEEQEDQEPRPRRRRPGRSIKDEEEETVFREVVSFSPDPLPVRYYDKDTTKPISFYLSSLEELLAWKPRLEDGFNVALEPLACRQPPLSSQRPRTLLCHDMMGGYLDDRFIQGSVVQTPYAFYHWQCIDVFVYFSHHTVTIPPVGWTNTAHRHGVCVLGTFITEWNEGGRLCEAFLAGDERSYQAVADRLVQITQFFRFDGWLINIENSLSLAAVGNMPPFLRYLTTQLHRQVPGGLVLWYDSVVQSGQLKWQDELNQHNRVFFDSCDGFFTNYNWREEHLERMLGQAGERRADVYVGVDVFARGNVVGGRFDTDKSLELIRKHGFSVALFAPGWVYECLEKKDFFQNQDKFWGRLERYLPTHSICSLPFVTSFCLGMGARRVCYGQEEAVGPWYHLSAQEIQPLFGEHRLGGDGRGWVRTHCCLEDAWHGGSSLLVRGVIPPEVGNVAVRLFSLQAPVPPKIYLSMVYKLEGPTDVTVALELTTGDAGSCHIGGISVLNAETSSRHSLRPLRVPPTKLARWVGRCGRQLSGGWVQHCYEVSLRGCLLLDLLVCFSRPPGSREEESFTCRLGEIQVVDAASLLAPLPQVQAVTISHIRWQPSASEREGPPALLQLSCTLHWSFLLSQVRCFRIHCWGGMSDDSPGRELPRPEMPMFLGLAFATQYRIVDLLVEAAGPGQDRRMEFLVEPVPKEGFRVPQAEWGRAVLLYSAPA
Chain of UniProt Q14C86 (Q14C86 whole entry, looked up): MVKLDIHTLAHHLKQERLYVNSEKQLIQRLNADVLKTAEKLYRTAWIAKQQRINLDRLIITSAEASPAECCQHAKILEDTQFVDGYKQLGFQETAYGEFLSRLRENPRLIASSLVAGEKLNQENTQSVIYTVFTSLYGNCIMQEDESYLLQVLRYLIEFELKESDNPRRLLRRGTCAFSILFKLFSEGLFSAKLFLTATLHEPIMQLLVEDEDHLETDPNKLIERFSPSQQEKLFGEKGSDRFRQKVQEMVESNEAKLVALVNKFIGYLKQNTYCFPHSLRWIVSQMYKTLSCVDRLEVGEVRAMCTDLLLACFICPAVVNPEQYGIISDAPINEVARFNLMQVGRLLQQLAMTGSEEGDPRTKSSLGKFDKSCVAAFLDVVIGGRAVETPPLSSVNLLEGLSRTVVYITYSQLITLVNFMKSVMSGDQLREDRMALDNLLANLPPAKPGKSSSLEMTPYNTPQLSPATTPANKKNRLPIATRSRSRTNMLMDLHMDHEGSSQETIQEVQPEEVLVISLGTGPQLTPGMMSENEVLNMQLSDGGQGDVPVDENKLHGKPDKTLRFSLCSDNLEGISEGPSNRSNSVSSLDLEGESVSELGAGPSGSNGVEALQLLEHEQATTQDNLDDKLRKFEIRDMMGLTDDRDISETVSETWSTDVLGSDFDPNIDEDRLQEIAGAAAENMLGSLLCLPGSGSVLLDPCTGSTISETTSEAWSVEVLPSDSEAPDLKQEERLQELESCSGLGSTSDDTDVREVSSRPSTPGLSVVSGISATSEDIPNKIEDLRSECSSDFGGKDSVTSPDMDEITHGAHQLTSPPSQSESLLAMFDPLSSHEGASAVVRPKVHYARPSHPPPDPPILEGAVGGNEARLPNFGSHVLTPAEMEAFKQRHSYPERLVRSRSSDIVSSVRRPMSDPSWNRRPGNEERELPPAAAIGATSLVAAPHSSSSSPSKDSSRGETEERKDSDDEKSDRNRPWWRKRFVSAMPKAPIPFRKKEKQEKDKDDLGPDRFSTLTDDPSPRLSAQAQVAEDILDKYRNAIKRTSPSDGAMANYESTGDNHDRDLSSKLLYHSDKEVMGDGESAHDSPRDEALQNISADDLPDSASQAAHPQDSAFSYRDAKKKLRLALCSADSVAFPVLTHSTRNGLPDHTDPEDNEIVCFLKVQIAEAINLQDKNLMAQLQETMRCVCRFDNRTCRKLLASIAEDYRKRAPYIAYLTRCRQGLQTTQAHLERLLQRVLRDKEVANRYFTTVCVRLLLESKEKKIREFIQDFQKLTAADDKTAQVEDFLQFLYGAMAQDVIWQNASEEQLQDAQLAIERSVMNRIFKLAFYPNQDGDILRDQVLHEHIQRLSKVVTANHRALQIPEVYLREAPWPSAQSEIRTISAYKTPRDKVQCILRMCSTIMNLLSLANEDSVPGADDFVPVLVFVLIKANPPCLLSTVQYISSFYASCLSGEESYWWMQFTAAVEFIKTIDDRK
Chain of UniProt P11413 (P11413 whole entry, looked up): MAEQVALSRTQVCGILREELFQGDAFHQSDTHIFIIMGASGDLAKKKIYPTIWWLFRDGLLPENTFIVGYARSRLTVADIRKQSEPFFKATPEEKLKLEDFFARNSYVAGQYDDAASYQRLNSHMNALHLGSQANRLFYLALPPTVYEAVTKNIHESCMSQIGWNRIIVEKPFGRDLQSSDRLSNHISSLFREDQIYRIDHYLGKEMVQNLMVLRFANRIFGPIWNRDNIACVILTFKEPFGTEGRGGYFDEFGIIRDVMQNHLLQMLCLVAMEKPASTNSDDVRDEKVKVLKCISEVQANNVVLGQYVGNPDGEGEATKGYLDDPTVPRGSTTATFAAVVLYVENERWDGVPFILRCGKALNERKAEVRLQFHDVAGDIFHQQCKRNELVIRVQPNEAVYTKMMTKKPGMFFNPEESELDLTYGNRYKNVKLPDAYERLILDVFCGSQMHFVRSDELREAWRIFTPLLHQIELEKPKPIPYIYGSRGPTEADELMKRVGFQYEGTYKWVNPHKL
Chain of UniProt Q9GZT9 (Q9GZT9 whole entry, looked up): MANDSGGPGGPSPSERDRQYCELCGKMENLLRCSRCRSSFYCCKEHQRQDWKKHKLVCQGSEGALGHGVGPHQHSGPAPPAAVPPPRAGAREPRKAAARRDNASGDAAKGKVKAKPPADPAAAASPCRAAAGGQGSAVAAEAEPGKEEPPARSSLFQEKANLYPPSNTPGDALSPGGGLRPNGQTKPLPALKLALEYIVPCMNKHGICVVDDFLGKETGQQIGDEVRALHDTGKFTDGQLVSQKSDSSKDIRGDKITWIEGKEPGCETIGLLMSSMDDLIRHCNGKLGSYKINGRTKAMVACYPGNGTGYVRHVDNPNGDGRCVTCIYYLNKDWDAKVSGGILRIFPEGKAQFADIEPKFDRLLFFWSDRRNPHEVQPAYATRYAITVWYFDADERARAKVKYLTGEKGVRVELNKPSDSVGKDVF
Chain of UniProt O75616 (O75616 whole entry, looked up): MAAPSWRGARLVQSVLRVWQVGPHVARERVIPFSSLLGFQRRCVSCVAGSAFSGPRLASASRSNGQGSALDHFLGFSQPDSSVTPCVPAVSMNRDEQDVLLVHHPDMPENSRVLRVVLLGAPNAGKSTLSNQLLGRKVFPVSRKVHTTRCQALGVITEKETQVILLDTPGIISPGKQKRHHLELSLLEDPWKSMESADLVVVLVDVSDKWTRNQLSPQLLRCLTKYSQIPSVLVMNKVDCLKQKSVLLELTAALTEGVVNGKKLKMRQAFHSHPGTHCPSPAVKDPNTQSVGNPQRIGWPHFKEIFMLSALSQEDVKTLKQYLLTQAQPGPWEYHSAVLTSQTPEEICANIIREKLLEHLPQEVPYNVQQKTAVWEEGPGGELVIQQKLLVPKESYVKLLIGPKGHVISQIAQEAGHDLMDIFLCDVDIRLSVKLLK
Chain of UniProt Q9NPA8 (Q9NPA8 whole entry, looked up): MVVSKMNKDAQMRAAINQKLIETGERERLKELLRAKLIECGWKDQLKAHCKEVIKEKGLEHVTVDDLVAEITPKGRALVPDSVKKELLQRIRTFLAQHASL

Target	log2 fold change
GAMT (UniProt Q14353)	0.114 (inactive)
FLT4 (UniProt P35916)	0.098 (inactive)
FBXO30 (UniProt Q8TB52)	0.036 (inactive)
G6PD isoform 2 (UniProt P11413)	0.053 (inactive)
ELF2 (UniProt Q15723)	-0.005 (inactive)
DYNC1I2 isoform 5 (UniProt Q13409)	-0.018 (inactive)
ESYT2 (UniProt H7BXI1)	0.048 (inactive)
FXR1 (UniProt P51114)	0.04 (inactive)
GIGYF2 (UniProt Q6Y7W6)	-0.076 (inactive)
EXOC2 (UniProt Q96KP1)	-0.019 (inactive)
DST (UniProt Q03001)	-0.061 (inactive)
GAPVD1 isoform 6 (UniProt Q14C86)	-0.011 (inactive)
ENGASE (UniProt Q8NFI3)	0.017 (inactive)
EGLN1 (UniProt Q9GZT9)	-0.038 (inactive)
EDC4 (UniProt Q6P2E9)	0.008 (inactive)
EMC7 (UniProt Q9NPA0)	0.005 (inactive)
FNTB (UniProt P49356)	-0.008 (inactive)
ERAL1 (UniProt O75616)	0.009 (inactive)
ERLIN2 (UniProt O94905)	-0.126 (inactive)
EEF1A1P5 (UniProt Q5VTE0)	-0.067 (inactive)
EIF2B4 (UniProt Q9UI10)	-0.224 (inactive)
FIBP (UniProt O43427)	-0.027 (inactive)

Compound: c1ccc([C@@H]2C[C@H]2NC2CCNCC2)cc1
Experiment: as above
Summary of the method: as §1

Target	log2 fold change
ENY2 (UniProt Q9NPA8)	0.386 (inactive)
DTYMK (UniProt P23919)	0.098 (inactive)
GALNT2 (UniProt Q10471)	-0.021 (inactive)
EPB41 (UniProt P11171)	0.032 (inactive)
GATAD2A isoform 3 (UniProt Q86YP4)	0.036 (inactive)
FYB1 isoform 3 (UniProt O15117)	0.051 (inactive)
EIF2B5 (UniProt Q13144)	0.017 (inactive)
GBF1 (UniProt Q92538)	0.011 (inactive)
GGA2 (UniProt Q9UJY4)	0.032 (inactive)
DTWD1 (UniProt Q8N5C7)	0.095 (inactive)
GGT7 (UniProt Q9UJ14)	-0.048 (inactive)
ERI1 (UniProt Q8IV48)	0.056 (inactive)
GAMT (UniProt Q14353)	0.005 (inactive)
FLT4 (UniProt P35916)	-0.408 (inactive)
FBXO30 (UniProt Q8TB52)	0.12 (inactive)
G6PD isoform 2 (UniProt P11413)	0.075 (inactive)
ELF2 (UniProt Q15723)	0.013 (inactive)

Target	log2 fold change
DYNC1I2 isoform 5 (UniProt Q13409)	0.021 (inactive)
ESYT2 (UniProt H7BXI1)	0.036 (inactive)
FXR1 (UniProt P51114)	0.027 (inactive)
GIGYF2 (UniProt Q6Y7W6)	0.033 (inactive)
EXOC2 (UniProt Q96KP1)	0.063 (inactive)
DST (UniProt Q03001)	-0.077 (inactive)
GAPVD1 isoform 6 (UniProt Q14C86)	0.063 (inactive)
ENGASE (UniProt Q8NFI3)	-0.023 (inactive)
EGLN1 (UniProt Q9GZT9)	-0.007 (inactive)
EDC4 (UniProt Q6P2E9)	0.011 (inactive)
EMC7 (UniProt Q9NPA0)	-0.141 (inactive)
FNTB (UniProt P49356)	0.038 (inactive)
ERAL1 (UniProt O75616)	0.075 (inactive)
ERLIN2 (UniProt O94905)	0.143 (inactive)
EEF1A1P5 (UniProt Q5VTE0)	-0.036 (inactive)
FIBP (UniProt O43427)	-0.002 (inactive)
